The values below come from PubChem BioAssay AID777 (Sanford-Burnham Center for Chemical Genomics, 2007).

Screen size: about 96,000 compounds; about 19,000 (20%) were called active. These entries were drawn from the full list. A number with no mark means an inactive call.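 How the source made its calls: active means blocking of liver enzyme CYP2C9 beyond about 50% at 5 µM (limit read from the data); inactive means the rest.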

Sequence of Cytochrome P450 2C9 (Homo sapiens) (P11712 whole entry, looked up): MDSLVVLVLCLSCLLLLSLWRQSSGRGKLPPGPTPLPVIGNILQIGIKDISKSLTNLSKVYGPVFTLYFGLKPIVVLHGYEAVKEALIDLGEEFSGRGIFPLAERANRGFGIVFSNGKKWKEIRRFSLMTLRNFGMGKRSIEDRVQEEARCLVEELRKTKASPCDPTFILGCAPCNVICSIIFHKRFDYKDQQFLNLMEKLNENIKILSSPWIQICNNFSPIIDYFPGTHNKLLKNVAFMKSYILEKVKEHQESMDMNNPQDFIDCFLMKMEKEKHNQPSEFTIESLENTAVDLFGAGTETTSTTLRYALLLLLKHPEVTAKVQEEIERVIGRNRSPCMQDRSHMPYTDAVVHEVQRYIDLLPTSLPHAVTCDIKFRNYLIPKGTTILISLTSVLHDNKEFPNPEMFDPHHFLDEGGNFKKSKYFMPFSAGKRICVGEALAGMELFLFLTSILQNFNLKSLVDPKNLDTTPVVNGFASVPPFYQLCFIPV

This test has as its target Cytochrome P450 2C9 (Homo sapiens) (UniProt P11712). Put plainly: blockers of cytochrome P450 2C9 activity – biochemical, luminescence, ADME assay, primary screen (AID 777). To be noted: CYP2C9 Supersomes, luciferin-H conversion, at 5 µM, hits give high values.
Consider `Cc1ccc(C2CC(c3cccc(Br)c3)n3nc(N)nc3N2)cc1` (centres undefined), for which the inhibition is 5.1%.
For `O=C1c2cccnc2C(Nc2ccc(S(=O)(=O)N3CCCCCC3)cc2)N1Cc1ccccc1` (centres undefined), the inhibition is 53.4% (active).
Regarding `Fc1ccc(-n2c(Cc3ccccc3)nnc2SCc2nc(-c3ccc(Cl)cc3)no2)cc1`, the inhibition was 62.6% (active).
As for `COCC(=O)Nc1ccc(Br)cc1`, the inhibition was -12.9%.
As for `S=C1SCN(CCN2CCOCC2)CN1Cc1ccccc1`, the inhibition is 22.3%.
Consider `CCOc1cc(C(=O)N2CCc3cc(OC)c(OC)cc3C2)ccc1OC(F)F`, for which the inhibition was 30.7%.
Take `Fc1ccc2nc(-c3ccccc3)nc(SCc3nnc(-c4ccccc4)o3)c2c1`: the inhibition is 76.7% (active).
Turning to `O=C1c2ccncc2C(=O)N1C1CCCCC1`, the inhibition was 12.5%.
The value for `CCOC(=O)COc1ccc(Cl)cc1C1NC(=O)NC(C)=C1C(C)=O` (centres undefined) was 44.9%; that for `COc1cc(C2C(C#N)=C(C)NC3=C2C(=O)CC(C)(C)C3)ccc1O` (centres undefined) was 58.5% (active); that for `NC(=S)c1ccc(C(N)=S)o1` was 23.3%.
In the case of `COc1cccc(N=c2oc3c(C)ncc(CO)c3cc2C(N)=O)c1`, the inhibition was 11.4%.
For `CCOC(=O)C1=C(c2ccccc2)O/C(=C(/C(=O)OC)C(F)(F)F)S1`, the inhibition was 20.8%.
The result for `C=CCc1cccc2cc(C(=O)N3CCN(C(=O)OCC)CC3)c(=O)oc12` reads -112%.
The result for `CCCc1nc(N)nc2c1C(=O)CC(C)(C)C2` reads -35.3%; that for `CCC(C)(C)n1nnnc1C(c1ccccc1OC)N1CCSCC1` (centres undefined), 17%.
As to `Cc1cccc(N2CCN(C(=O)C3CCN(S(=O)(=O)c4cnc[nH]4)CC3)CC2)c1C`, the inhibition was 30.4%.
In the case of `N=c1oc2ccccc2cc1C(=O)N/N=C/c1ccccc1`, the inhibition was 27.9%.
With `O=C(/C=C/c1ccco1)Nc1ccc(Oc2ccccc2)cc1`, the inhibition is 11.5%.
As to `COc1ccc(/C(O)=C2/C(=O)C(=O)N(c3nc(C)c(C)s3)C2c2ccco2)cc1` (centres undefined), the inhibition is 70.5% (active).
As to `CC1=NCCN1S(=O)(=O)c1ccc(Br)c(C)c1`, the inhibition was -80.5%.
The result for `COc1ccc(NS(=O)(=O)c2ccc(NC(C)=O)cc2)cc1OC` reads -8.7%; that for `O=c1c2ccccc2nc2n1C1(CCCCC1)Cc1ccccc1-2`, 87.7% (active); that for `COc1nc(-c2ccc(Cl)cc2)ccc1-c1noc(-c2cccs2)n1`, 23.2%.
The value for `COc1cc(/C=C2\SC(=S)N(Nc3ncc(C(F)(F)F)cc3Cl)C2=O)cc(OC)c1OC` was 4.4%.
`CCOC(=O)NNC(=O)c1ccc(Cl)cc1`: the inhibition was 1.4%.
The value for `O=C(Nc1ccncc1)c1cc2ccccc2o1` was 86% (active); that for `CCCCCCC(=O)Nc1nc(C)c(-c2csc(Nc3cc(Cl)ccc3OC)n2)s1` was 14.8%.
As to `COc1ccc(S(=O)(=O)N(C)CC(=O)Nc2ccc3c(c2)OCCO3)cc1OC`, the inhibition is 27.4%.
The result for `COc1cc(-c2nnc(Cn3cc(C(F)(F)F)ccc3=O)o2)cc(OC)c1OC` reads 12%.
Take `O=C(CCCOc1ccccc1)Nc1cccc(C(=O)O)c1`: the inhibition was 9.5%.
In the case of `CCOC(=O)CSc1nnc(NC(=O)c2cccc(S(=O)(=O)N3CCCCC3)c2)s1`, the inhibition was 35.5%.
The value for `O=C(CSCc1ccc([N+](=O)[O-])cc1)NCCSCc1ccccc1` was 44.2%; that for `CC(=O)Nc1ccc(S(=O)(=O)NCCc2ccccc2)cc1` was 49.5%.
On to `CS(=O)(=O)N(CC(=O)Nc1ccc(F)cc1F)c1cccc([N+](=O)[O-])c1`, for which the inhibition is 13.3%.
For the molecule `CC(C)C1C2=C(CC(C)(C)CC2=O)ON1c1ccccc1` (centres undefined), the inhibition is 28.7%.
On to `O=C(N/N=C/c1ccc(O)c(O)c1)C1c2ccccc2Oc2ccccc21`, for which the inhibition is 55.2% (active).
Consider `CN(CCCC(=O)Nc1nccs1)S(=O)(=O)c1ccc(Cl)cc1`, for which the inhibition is 38.4%.
For `O=C(NCCc1ccccc1)c1ccc(OCCOc2ccccc2)cc1`, the inhibition was -10.5%.
Turning to `CN1CCN(C(=O)Cn2c(C(F)(F)F)nc3ccccc32)CC1`, the inhibition is -8.1%.
As to `COC(=O)c1c(NC(=O)c2cccs2)sc2c1CCCC2`, the inhibition is 58.4% (active).
`Cn1c(SCC(=O)C(C)(C)C)nnc1-c1ccccn1`: the inhibition was -0.6%.
In the case of `COc1ccc(OC)c(C(=O)c2coc3ccc(OC)cc23)c1`, the inhibition is 68.5% (active).
The result for `c1ccc2c(c1)OCC(CNc1ncnc3nc[nH]c13)O2` (centres undefined) reads 10.3%; that for `Cc1n[nH]c(=O)n1-c1ccc(Oc2ccccc2)cc1`, 0.7%.
Consider `COC(=O)c1c(C)c(C)nc(N)c1C#N`, for which the inhibition was -10.8%.
As for `COc1nc(N=C(N)N)nc2c(C)cccc12`, the inhibition is -9.5%.
The result for `O=C(OC(C(=O)NC1CCCC1)c1ccc(F)cc1)c1ccno1` (centres undefined) reads 13.9%.
As for `O=C(NCc1ccco1)C1(c2ccc(Cl)cc2)CCCC1`, the inhibition was 58.8% (active).
`N#C/C(=C1/CCCN1)c1ccccn1`: the inhibition is 7.3%.
Regarding `CN1/C(=c2/s/c(=C3/C(=O)N(c4ccccc4)NC3=Nc3ccccc3)n(C)c2=O)C(C)(C)c2ccccc21`, the inhibition is 19%.
`Cc1c(C#N)c2ncn(CC#N)c(=O)c2n1-c1ccccc1`: the inhibition is -15.9%.
With `O=C(Nc1ccc2c(c1)nc1n2CCCCC1)c1cc(S(=O)(=O)N2CCOCC2)ccc1Cl`, the inhibition is 43.5%.
For `COc1cccc2c1OCC(C(=O)NCc1ccc(Cl)cc1Cl)=C2`, the inhibition is -17.7%.
As for `O=C(CSC1=Nc2ccccc2C2=NC(c3ccccc3)C(=O)N12)NCC1CCCO1` (centres undefined), the inhibition is 39.3%.
Regarding `CCOC(=O)c1ccc(N2C(=O)CC(N3CCC(C(=O)OCC)CC3)C2=O)cc1` (centres undefined), the inhibition was 38.3%.
The value for `Cc1ccc(Cc2cnc(N)s2)o1` was 3%; that for `COc1ccc(NC(=O)/C(Cl)=C(/Cl)S(=O)Cc2ccc(C)cc2)cn1` (centres undefined) was 52.9% (active); that for `c1cnc(NC2C3CC4CC(C3)CC2C4)nc1` (centres undefined) was 25.9%.

One may read the inhibition as the relative decrease from the control value, in per cent.
